Records with an inconclusive call do not appear. The source holds several records for some structures; these can differ, active in one and inactive in another. The source made the active and inactive calls. How the source made its calls, unless noted: active means hit-call score of the fitted dose curve at least 0.9, where 1 is the maximum; inactive means score below 0.9.
Key:
[1] = biological target: Retinoic acid receptor RXR-alpha (Homo sapiens) (UniProt P19793); experiment: OT_NURR1_NURR1RXRa_0480: Odyssey Thera (OT) 8-hour HEK293T Protein Complementation Assay for Nurr1/retinoid X receptor (RXR) (AID 2283385; active means hit-call score of the fitted dose curve at least 0.9, where 1 is the maximum)
Outline: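 8 h compound exposure, HEK293T; Nurr1/RXRα fragment complementation; fluorescence intensity; positive fitting direction vs DMSO baseline.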

[2] = biological target: Retinoic acid receptor RXR-alpha (Homo sapiens) (UniProt P19793); experiment: OT_NURR1_NURR1RXRa_1440: Odyssey Thera (OT) 24-hour HEK293T Protein Complementation Assay for Nurr1/retinoid X receptor (RXR) (AID 2283386; active means hit-call score of the fitted dose curve at least 0.9, where 1 is the maximum)
Outline: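 Interaction of Nurr1 with RXRα brings fused reporter fragments together in human HEK293T cells, restoring a functional reporter. Fluorescence intensity is measured 24 h after chemical treatment, and values are analysed in the positive direction against DMSO.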

[3] = biological target: Peroxisome proliferator-activated receptor gamma (Homo sapiens) (UniProt P37231); experiment: OT_PPARg_PPARgSRC1_0480: Odyssey Thera (OT) 8-hour Protein-Complementation Assay for Peroxisome Proliferator-activated Receptor Gamma / SRC-1 Co-activator (AID 2283387; active means hit-call score of the fitted dose curve at least 0.9, where 1 is the maximum)
Outline: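 Protein-fragment complementation in HEK293T: Venus YFP halves (residues 1-158, 159-239, mutated to IFP1/IFP2) fused to PPARg/SRC-1. 8 h exposure; N/C ratio at 488 nm; DMSO negative control.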

[4] = biological target: Peroxisome proliferator-activated receptor gamma (Homo sapiens) (UniProt P37231); experiment: OT_PPARg_PPARgSRC1_1440: Odyssey Thera (OT) 24-hour Protein-Complementation Assay for Peroxisome Proliferator-activated Receptor Gamma/ SRC-1 Co-activator (AID 2283388; active means hit-call score of the fitted dose curve at least 0.9, where 1 is the maximum)
Outline: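 HEK293T cells transiently transfected with PPARg and SRC-1 fused via (Gly4Ser)2 linker to split Venus YFP fragments (IFP1/IFP2) were dosed 24 h; fixed, Draq5-stained, imaged at 488/635 nm; nuclear/cytoplasmic fluorescence ratio scored versus DMSO baseline, gain-of-signal.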

[5] = CEETOX_H295R_11DCORT: CeeTox H295R High-throughput Steroidogenesis Assay for 11-Deoxycortisol (11DCORT) (AID 2283432); conditions: actives raise or lower the signal;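 on AC50: 11-deoxycortisol secreted into the medium measured by LC-MS/MS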
Outline: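 Adrenal carcinoma line H295R, run per OECD 456 with minor changes, was forskolin-stimulated (10 uM, 48 h) before a 48 h chemical exposure at 0.1% DMSO. Secreted 11-deoxycortisol was quantified by HPLC-MS/MS.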

[6] = CEETOX_H295R_OHPREG: CeeTox H295R High-throughput Steroidogenesis Assay for OH-Pregnenolone (OHPREG) (AID 2283434); conditions: actives raise or lower the signal
Outline: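 Hormone levels in spent medium were measured by tandem mass spectrometry following liquid-liquid extraction. Cells (H295R) had been forskolin-stimulated (10 uM, 48 h) before a 48 h chemical exposure at 0.1% DMSO, with activity fitted in both directions against DMSO.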

[7] = CEETOX_H295R_OHPROG: CeeTox H295R High-throughput Steroidogenesis Assay for OH-Progesterone (OHPROG) (AID 2283435); conditions: actives raise or lower the signal;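 on AC50: 17alpha-hydroxyprogesterone secreted into medium measured by HPLC-MS/MS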
Outline: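 H295R, 10 uM forskolin prestim 48 h; cmpd in 0.1% DMSO 48 h; medium MTBE-extracted, HPLC-MS/MS for OH-progesterone; 7-pt std curve; bidirectional fit vs DMSO; MTT viability, chemicals diluted until viability >/=70%.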

[8] = CEETOX_H295R_CORTIC: CeeTox H295R High-throughput Steroidogenesis Assay for Corticosterone (CORTIC) (AID 2283437); conditions: actives raise or lower the signal;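 further: corticosterone secreted into medium quantified by mass spectrometry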
Outline: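 Corticosterone secreted into medium is measured by reverse-phase HPLC with tandem MS following liquid-liquid extraction. Cells are forskolin-stimulated (10 uM, 48 h) before 48 h test exposure; activity fitted in both directions against DMSO.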

[9] = CEETOX_H295R_CORTISOL: CeeTox H295R High-throughput Steroidogenesis Assay for Cortisol (AID 2283438); conditions: actives raise or lower the signal;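 further: cortisol secreted into medium quantified by LC-MS/MS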
Outline: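 Forskolin 10 uM 48 h prestim → test cmpd in DMSO (0.1% final) 48 h → medium MTBE-extracted → LC-MS/MS cortisol vs 7-pt std curve. Gain/loss of signal fitted vs DMSO. MTT viability in same wells.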

[10] = CEETOX_H295R_DOC: CeeTox H295R High-throughput Steroidogenesis Assay for DOC (AID 2283439); conditions: actives raise or lower the signal
Outline: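 Readout: 11-deoxycorticosterone in culture medium by reverse-phase C18 HPLC with ESI+ tandem MS after MTBE extraction. Cells: H295R, forskolin-primed (10 uM, 48 h), chemical-treated 48 h; DMSO 0.1% final. Activity fitted bidirectionally versus DMSO.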

[11] = CEETOX_H295R_ESTRADIOL: CeeTox H295R High-throughput Steroidogenesis Assay for Estradiol (AID 2283440); conditions: actives raise or lower the signal;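 further: estradiol secreted into medium quantified by LC-MS/MS after dansyl derivatisation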
Outline: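 H295R adrenocortical cells were prestimulated with 10 uM forskolin for 48 h, then exposed to test chemical in 0.1% DMSO for 48 h. Medium estradiol was extracted with MTBE, dansyl-derivatized and quantified by HPLC-MS/MS; bidirectional fit versus DMSO.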

[12] = CEETOX_H295R_ESTRONE: CeeTox H295R High-throughput Steroidogenesis Assay for Estrone (AID 2283441); conditions: actives raise or lower the signal;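 further: estrone secreted into medium measured by LC-MS/MS after dansyl derivatization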
Outline: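 H295R cells prestimulated 48 h with 10 uM forskolin, then exposed 48 h to chemicals in 0.1% DMSO final; estrone in medium extracted with MTBE, dansyl-derivatized, quantified by HPLC-MS/MS; bidirectional fitting versus DMSO, viability by MTT.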

[13] = CEETOX_H295R_PROG: CeeTox H295R High-throughput Steroidogenesis Assay for Progesterone (PROG) (AID 2283442); conditions: actives raise or lower the signal;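 on AC50: human H295R adrenal cells primed with 10 µM forskolin before dosing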
Outline: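 H295R human adrenal cells were prestimulated with 10 uM forskolin for 48 h, then exposed to test chemical (0.1% DMSO final) for 48 h. Medium progesterone was MTBE-extracted and quantified by HPLC-MS/MS, with bidirectional fitting against DMSO.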

[14] = read-out: Tumor necrosis factor receptor superfamily member 6 (Homo sapiens) (UniProt P25445); experiment: LTEA_HepaRG_FAS: Life Technologies and Expression Analysis (LTEA) Assay for Fas cell surface death receptor (FAS) using HepaRG (AID 2283447); conditions: mRNA level, 48 h; actives raise or lower the signal
Outline: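 FAS transcript level was measured by TaqMan qRT-PCR against three housekeeping genes after 48 h chemical exposure. Cells were HepaRG, 0.5% DMSO vehicle, with a top concentration of 100 uM and half-log dilutions over eight points, in duplicate.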

[15] = read-out: Fatty acid synthase (Homo sapiens) (UniProt P49327); experiment: LTEA_HepaRG_FASN: Life Technologies and Expression Analysis (LTEA) Assay for Fatty Acid Synthase (FASN) using HepaRG (AID 2283448); conditions: mRNA level, 48 h; actives raise or lower the signal
Outline: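 FASN expression changes, up or down relative to 0.5% DMSO, were measured by qRT-PCR in human HepaRG cells after 48 h treatment with chemicals at eight concentrations (half-log steps from 100 uM).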

[16] = read-out: Cyclin D2 (CCND2), CCND2 (gene 894); experiment: LTEA_HepaRG_CCND2: Life Technologies and Expression Analysis (LTEA) Assay for Cyclin D2 (CCND2) using HepaRG (AID 2283449); conditions: mRNA level, 48 h; actives raise or lower the signal
Outline: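 Read-out is CCND2 mRNA level measured by qRT-PCR in human HepaRG liver cells and normalised to three housekeeping genes. Chemicals were applied for 48 h at up to 100 uM, with gain or loss fitted relative to 0.5% DMSO.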

[17] = read-out: Cyclin Dependent Kinase Inhibitor 1A (CDKN1A), CDKN1A (gene 1026); experiment: LTEA_HepaRG_CDKN1A: Life Technologies and Expression Analysis (LTEA) Assay for Cyclin Dependent Kinase Inhibitor 1A (CDKN1A) using HepaRG (AID 2283450); conditions: mRNA level, 48 h; actives raise or lower the signal
Outline: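 Differentiated human HepaRG cells, pre-cultured 48 h, were exposed in duplicate for 48 h in serum-free induction medium to eight half-log concentrations up to 100 uM (0.5% DMSO). CDKN1A mRNA was measured by qRT-PCR, normalized to ACTB/GAPDH/POLR2A, bidirectionally fitted versus DMSO.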

[18] = CEETOX_H295R_ANDR: CeeTox H295R High-throughput Steroidogenesis Assay for Androstenedione (ANDR) (AID 2283436); conditions: actives raise or lower the signal
Outline: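 Read-out is androstenedione secreted into medium, measured by tandem mass spectrometry after liquid-liquid extraction. Cells were H295R, dosed for 48 h per modified OECD 456; activity fitted in both directions relative to DMSO.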

Measured: AC50

Chain of Fatty acid synthase (Homo sapiens) (P49327 whole entry, looked up): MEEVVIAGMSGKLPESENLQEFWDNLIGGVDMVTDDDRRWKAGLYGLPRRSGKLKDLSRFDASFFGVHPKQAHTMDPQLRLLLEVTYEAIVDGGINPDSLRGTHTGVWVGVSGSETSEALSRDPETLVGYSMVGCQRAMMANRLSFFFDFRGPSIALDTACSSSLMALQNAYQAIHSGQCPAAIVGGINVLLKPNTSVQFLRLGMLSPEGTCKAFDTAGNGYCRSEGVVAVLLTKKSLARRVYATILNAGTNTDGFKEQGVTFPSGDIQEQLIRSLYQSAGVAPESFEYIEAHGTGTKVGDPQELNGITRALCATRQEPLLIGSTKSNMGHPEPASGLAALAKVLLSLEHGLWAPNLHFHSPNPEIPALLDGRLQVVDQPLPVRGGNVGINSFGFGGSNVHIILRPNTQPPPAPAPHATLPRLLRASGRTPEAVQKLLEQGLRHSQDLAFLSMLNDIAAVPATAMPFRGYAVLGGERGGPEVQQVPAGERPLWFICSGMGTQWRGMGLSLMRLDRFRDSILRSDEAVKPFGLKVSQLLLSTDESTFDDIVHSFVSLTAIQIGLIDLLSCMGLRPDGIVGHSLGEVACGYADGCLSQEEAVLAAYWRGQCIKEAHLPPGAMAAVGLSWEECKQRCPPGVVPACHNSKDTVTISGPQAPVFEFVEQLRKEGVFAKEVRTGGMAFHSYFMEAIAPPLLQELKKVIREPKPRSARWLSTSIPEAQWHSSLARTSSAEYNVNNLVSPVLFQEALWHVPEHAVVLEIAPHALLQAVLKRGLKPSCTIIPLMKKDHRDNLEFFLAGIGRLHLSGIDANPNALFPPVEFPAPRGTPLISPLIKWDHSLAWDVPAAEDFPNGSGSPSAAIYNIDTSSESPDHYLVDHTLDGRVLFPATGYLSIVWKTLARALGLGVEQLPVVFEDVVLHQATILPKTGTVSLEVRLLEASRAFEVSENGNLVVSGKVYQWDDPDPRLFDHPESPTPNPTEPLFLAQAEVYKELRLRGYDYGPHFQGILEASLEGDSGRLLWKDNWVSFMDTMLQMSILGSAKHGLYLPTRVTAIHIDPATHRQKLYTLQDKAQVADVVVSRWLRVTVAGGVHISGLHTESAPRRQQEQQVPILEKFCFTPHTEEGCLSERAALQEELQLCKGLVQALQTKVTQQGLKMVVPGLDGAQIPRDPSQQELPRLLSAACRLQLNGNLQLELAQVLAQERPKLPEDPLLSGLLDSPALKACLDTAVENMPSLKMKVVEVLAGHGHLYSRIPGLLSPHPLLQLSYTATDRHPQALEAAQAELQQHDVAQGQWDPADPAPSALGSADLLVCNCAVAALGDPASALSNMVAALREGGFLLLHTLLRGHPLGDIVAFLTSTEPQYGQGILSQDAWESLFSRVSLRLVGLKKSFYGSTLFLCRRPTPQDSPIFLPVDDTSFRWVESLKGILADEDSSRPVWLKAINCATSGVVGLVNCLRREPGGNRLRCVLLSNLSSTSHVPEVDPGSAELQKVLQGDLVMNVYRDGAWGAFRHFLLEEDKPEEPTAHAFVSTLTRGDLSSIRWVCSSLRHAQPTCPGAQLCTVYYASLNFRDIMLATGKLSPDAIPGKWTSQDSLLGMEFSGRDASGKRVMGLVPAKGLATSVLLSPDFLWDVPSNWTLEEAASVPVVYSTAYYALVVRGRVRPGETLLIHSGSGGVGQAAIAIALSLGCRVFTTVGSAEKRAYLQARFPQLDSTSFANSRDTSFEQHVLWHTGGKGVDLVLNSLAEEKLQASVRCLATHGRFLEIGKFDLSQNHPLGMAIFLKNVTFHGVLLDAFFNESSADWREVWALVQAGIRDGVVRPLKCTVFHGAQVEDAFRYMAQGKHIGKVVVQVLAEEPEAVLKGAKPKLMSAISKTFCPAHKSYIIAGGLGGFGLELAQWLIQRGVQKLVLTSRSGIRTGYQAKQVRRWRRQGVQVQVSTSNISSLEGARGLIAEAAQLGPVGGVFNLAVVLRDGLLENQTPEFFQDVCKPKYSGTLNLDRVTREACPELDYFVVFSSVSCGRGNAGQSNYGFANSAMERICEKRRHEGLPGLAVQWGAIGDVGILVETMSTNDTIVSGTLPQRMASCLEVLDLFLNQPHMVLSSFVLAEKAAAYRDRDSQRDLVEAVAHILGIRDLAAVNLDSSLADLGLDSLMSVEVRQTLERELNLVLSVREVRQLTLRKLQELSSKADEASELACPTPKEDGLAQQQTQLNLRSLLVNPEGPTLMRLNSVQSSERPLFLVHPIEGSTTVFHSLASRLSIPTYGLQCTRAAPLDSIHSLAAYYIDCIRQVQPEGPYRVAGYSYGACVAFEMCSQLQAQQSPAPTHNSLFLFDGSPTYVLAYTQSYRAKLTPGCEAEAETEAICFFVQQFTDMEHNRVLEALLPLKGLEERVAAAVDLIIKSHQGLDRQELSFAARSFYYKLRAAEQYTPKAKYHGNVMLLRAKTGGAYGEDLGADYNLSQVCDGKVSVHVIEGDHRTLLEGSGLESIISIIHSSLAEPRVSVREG
Chain of Peroxisome proliferator-activated receptor gamma (Homo sapiens) (P37231 whole entry, looked up, the tested form may be a part): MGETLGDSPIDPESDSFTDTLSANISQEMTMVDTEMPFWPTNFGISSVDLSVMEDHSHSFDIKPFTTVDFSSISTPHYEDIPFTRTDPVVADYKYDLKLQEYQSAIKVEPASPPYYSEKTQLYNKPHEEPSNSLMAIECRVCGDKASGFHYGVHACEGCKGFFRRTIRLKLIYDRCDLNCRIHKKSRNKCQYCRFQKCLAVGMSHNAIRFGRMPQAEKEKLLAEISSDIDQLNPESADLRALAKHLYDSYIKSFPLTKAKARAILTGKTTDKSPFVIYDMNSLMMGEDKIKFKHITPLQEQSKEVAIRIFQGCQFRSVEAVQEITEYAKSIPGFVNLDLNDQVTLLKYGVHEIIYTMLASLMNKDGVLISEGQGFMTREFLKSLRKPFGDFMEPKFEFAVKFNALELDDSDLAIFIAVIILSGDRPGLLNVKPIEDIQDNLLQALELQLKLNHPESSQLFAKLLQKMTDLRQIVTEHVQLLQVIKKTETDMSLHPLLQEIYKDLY
Chain of Retinoic acid receptor RXR-alpha (Homo sapiens) (P19793 whole entry, looked up, the tested form may be a part): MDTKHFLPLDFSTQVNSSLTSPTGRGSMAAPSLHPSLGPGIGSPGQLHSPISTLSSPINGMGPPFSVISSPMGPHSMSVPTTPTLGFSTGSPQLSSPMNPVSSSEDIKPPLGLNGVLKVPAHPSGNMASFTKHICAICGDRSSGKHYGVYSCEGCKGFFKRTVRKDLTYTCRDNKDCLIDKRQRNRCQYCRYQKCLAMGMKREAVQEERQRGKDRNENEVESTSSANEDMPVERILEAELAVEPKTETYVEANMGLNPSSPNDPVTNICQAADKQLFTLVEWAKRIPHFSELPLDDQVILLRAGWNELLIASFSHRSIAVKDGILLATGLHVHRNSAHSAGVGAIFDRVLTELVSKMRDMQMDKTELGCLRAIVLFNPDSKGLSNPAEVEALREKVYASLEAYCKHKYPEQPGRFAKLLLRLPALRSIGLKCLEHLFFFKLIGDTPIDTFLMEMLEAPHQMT

N#Cc1c(Cl)cccc1Cl
not listed: [18]
inactive: all other assays above

CNC(=O)N(C)c1nnc(C(C)(C)C)s1
inactive: [1] | [2] | [3] | [4] | [14] | [15]

CCOc1nc(C(Cl)(Cl)Cl)ns1
active: [16] 1110 nM
not listed: [5] | [8] | [9] | [10] | [14] | [17] | [18]
inactive: all other assays above

COP(=O)(OC)O/C(C)=C/C(=O)N(C)C
inactive: [1] | [2] | [3] | [4] | [14] | [15] | [16]

COCc1cnc(C2=NC(C)(C(C)C)C(=O)N2)c(C(=O)O)c1 (configuration not stated)
inactive: all assays above

Nc1cnn(-c2ccccc2)c(=O)c1Cl
not listed: [1] | [17] | [18]
inactive: all other assays above

CC1(C)C(C=C(Cl)Cl)C1C(=O)OC(C#N)c1cccc(Oc2ccccc2)c1 (configuration not stated)
not listed: [18]
inactive: all other assays above

COc1cc(Cl)c(OC)cc1Cl
not listed: [17] | [18]
inactive: all other assays above

CCOP(=O)(OCC)Oc1nc(Cl)c(Cl)cc1Cl
inactive: [1] | [2] | [3] | [4] | [14] | [16] | [17]
active: [2] 9870 nM | [15] 60200 nM

CC1(C)CON(Cc2ccccc2Cl)C1=O
not listed: [5] | [8] | [9] | [10] | [18]
inactive: all other assays above

CNC(=O)Oc1cccc2ccccc12
inactive: [1] | [6] | [7] | [13] | [14] | [15]
active: [16] 19.3 nM

CCCC(=NOCC)C1=C(O)CC(CC(C)SCC)CC1=O (configuration not stated)
active: [12] 554 nM
not listed: [18]
inactive: all other assays above

CCCN(CC)CC1COC2(CCC(C(C)(C)C)CC2)O1 (configuration not stated)
active: [1] 50000 nM | [5] 202 nM | [6] 131 nM | [7] 112 nM | [10] 812 nM | [13] 380 nM | [15] 274 nM
inactive: [1] | [2] | [8] | [9] | [11] | [12] | [14] | [16]

COC(=O)N(C(=O)N1CO[C@@]2(C(=O)OC)Cc3cc(Cl)ccc3C2=N1)c1ccc(OC(F)(F)F)cc1
active: [15] 18800 nM
inactive: [1] | [2] | [3] | [4] | [14] | [16]

CC(C)Nc1nc(Cl)nc(NC(C)C)n1
active: [12] 23100 nM
not listed: [1] | [5] | [8] | [9] | [10] | [18]
inactive: all other assays above

From PubChem BioAssay (EPA / NIEHS)
